Drawing on PubChem BioAssay (NCI), this text covers growth for eight compounds.

The panel holds about 83,000 compounds, 20% with a hit somewhere; the sample as a whole holds those more often.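 Percent growth is the endpoint: 0 to 100 indicates growth inhibition (40 means 60% inhibition), 0 means no net growth, and negative values indicate cell death.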 Unmarked numbers belong to inactive results. Activity calls are given as the source filed them. How the source made its calls: active means growth percent below 10; inactive means the rest.

Experiment in all cases: NCI-60 one-dose screen, 48 h (100 = growth as untreated, 0 = no growth, -100 = all killed)
The test system of one assay is HCT-15 colon. The settings on record: 10 µM unless noted.
The test system of a further assay is HT29 colon. Particulars: 10 µM unless noted.
In a further assay the test system is SNB-75 CNS. The settings on record: 10 µM unless noted.
A further assay concerns SNB-19 CNS. Particulars: 10 µM unless noted.
The test system of another assay is U251 CNS. The settings on record: 10 µM unless noted.
The next assay deals with PC-3 prostate. Particulars: 10 µM unless noted.
In another assay the test system is SK-MEL-5 melanoma. Particulars: 10 µM unless noted.
The next assay relates to UACC-62 melanoma. The settings on record: 10 µM unless noted.
Another assay deals with LOX IMVI melanoma. Particulars: 10 µM unless noted.
A further assay concerns SK-MEL-28 melanoma. Particulars: 10 µM unless noted.
In a further assay the test system is SK-MEL-2 melanoma. Particulars: 10 µM.
Another assay relates to EKVX NSCLC. Particulars: 10 µM unless noted.
Another assay relates to SN12C renal. Particulars: 10 µM unless noted.
In another assay the test system is UO-31 renal. The settings on record: 10 µM unless noted.
The test system of another assay is TK-10 renal. Particulars: 10 µM unless noted.
A further assay concerns ACHN renal. The settings on record: 10 µM unless noted.
The next assay has as its system A498 renal. Particulars: 10 µM unless noted.
A further assay relates to CCRF-CEM leukemia. The settings on record: 10 µM unless noted.
For a further assay, the system named is MOLT-4 leukemia. Particulars: 10 µM unless noted.
The subject of another assay is CAKI-1 renal. Particulars: 10 µM unless noted.

Take `Cc1cc(N(CCNc2ccnc3cc(Cl)ccc23)Cc2ccc3c(c2)OCO3)nc(N2CCCC2)n1`: the growth was 0.301% (active) with HCT-15 colon; -10.2% (active) in the assay with HT29 colon; -46.7% (active) in the assay on SNB-75 CNS; 26.5% with SNB-19 CNS; -17.6% (active) in the assay on U251 CNS; 36.1% in the assay with PC-3 prostate. Further, the growth is -96.9% (active) in the assay with SK-MEL-5 melanoma; 18.2% in the assay with UACC-62 melanoma; -80.9% (active) in the assay on LOX IMVI melanoma; -58.7% (active) with SK-MEL-28 melanoma; -39.9% (active) in the assay with SK-MEL-2 melanoma; 35.8% in the assay with EKVX NSCLC. Moreover, the growth was 27.9% with SN12C renal; -56.2% (active) in the assay on UO-31 renal; -43.5% (active) with TK-10 renal; -49.1% (active) with ACHN renal; -2.25% (active) in the assay on A498 renal; -0.451% (active) in the assay with CCRF-CEM leukemia. Further, the growth in the assay on MOLT-4 leukemia is -17.7% (active).
Regarding `Nc1c2c(c(O)c3c1=C(CO)C=N3)=NCCS2=O` (stereo not drawn), the growth with HCT-15 colon is 4.65% (active); in the assay on HT29 colon, -27.4% (active); in the assay with SNB-75 CNS it was -45.3% (active); in the assay on SNB-19 CNS, -93.6% (active); in the assay on U251 CNS, -89.8% (active); in the assay on PC-3 prostate it was 8% (active). Besides, the growth in the assay with SK-MEL-5 melanoma is -100% (active); in the assay with UACC-62 melanoma, -56.4% (active); with LOX IMVI melanoma it was -93.4% (active); with SK-MEL-28 melanoma it was -17.4% (active); in the assay with SK-MEL-2 melanoma it was -51.3% (active); with EKVX NSCLC, -43.1% (active). Further, the growth in the assay on SN12C renal is -33.2% (active); in the assay with UO-31 renal, -66.8% (active); with TK-10 renal, 117%; in the assay with ACHN renal, -18.8% (active); in the assay with A498 renal, -45.6% (active); in the assay with CCRF-CEM leukemia it was 4.74% (active). Moreover, the growth with MOLT-4 leukemia was -33.8% (active).
Turning to `COc1ccc2nc3cc(Cl)ccc3c(Nc3ccc(N(C)C)cc3)c2c1`, the growth is 91.1% in the assay with HCT-15 colon; 72.1% with HT29 colon; 111% in the assay with SNB-75 CNS; 101% with SNB-19 CNS; 93.5% in the assay with U251 CNS; 85.4% with PC-3 prostate. In addition, the growth is 100% in the assay with SK-MEL-5 melanoma; 98.1% in the assay on UACC-62 melanoma; 88.8% in the assay with LOX IMVI melanoma; 112% in the assay on SK-MEL-28 melanoma; 96.8% in the assay with SK-MEL-2 melanoma; 92.9% in the assay on EKVX NSCLC. In addition, the growth in the assay on SN12C renal is 91.1%; in the assay on UO-31 renal it was 84%; in the assay with TK-10 renal, 128%; with ACHN renal it was 100%; in the assay on A498 renal, 94.6%; in the assay on MOLT-4 leukemia, 0.475% (active).
On to `COc1ccc(-c2cc3c(oc2=O)-c2ccccc2OC3OC(C)=O)cc1` (stereo not drawn), for which the growth in the assay with HCT-15 colon was 86.2%; with HT29 colon it was 81.1%; in the assay with SNB-75 CNS, 100%; in the assay on SNB-19 CNS it was 98%; with U251 CNS it was 89.4%; in the assay on PC-3 prostate it was 89.2%. Moreover, the growth in the assay on SK-MEL-5 melanoma was 98.2%; in the assay with UACC-62 melanoma, 81.8%; in the assay with LOX IMVI melanoma, 98.2%; in the assay with SK-MEL-28 melanoma it was 118%; in the assay on SK-MEL-2 melanoma, 100%; with EKVX NSCLC it was 73.2%. In addition, the growth in the assay on SN12C renal was 91.5%; in the assay on TK-10 renal it was 104%; with ACHN renal it was 102%; in the assay with CAKI-1 renal, 113%; with A498 renal, 100%; with CCRF-CEM leukemia, -25.9% (active). In addition, in the assay on MOLT-4 leukemia, the growth was 72.4%.
In the case of `Nc1c2c(c(O)c3c1=C(CO)C=N3)=NCCS2`, the growth in the assay with HCT-15 colon was -87.1% (active); in the assay with HT29 colon it was -20.9% (active); with SNB-75 CNS, -79.2% (active); in the assay on SNB-19 CNS, -93.7% (active); in the assay with U251 CNS, -91.5% (active); in the assay on PC-3 prostate, -51.8% (active). In addition, the growth with SK-MEL-5 melanoma was -99.1% (active); in the assay on UACC-62 melanoma, -79.9% (active); in the assay with LOX IMVI melanoma it was -89.5% (active); in the assay on SK-MEL-28 melanoma, -79% (active); in the assay with SK-MEL-2 melanoma, -54.6% (active); with EKVX NSCLC, -63.8% (active). Further, the growth in the assay with SN12C renal is -63.4% (active); with UO-31 renal, -86.3% (active); with TK-10 renal it was -79.4% (active); with ACHN renal, 0.734% (active); in the assay with A498 renal, -88.2% (active); in the assay on MOLT-4 leukemia it was -24.7% (active).
With `CCN1CCN(c2nc(C)cc(N(CCCNc3ccnc4cc(Cl)ccc34)Cc3ccc4c(c3)OCO4)n2)CC1`, the growth with HCT-15 colon is -32.9% (active); in the assay with HT29 colon it was -26.2% (active); with SNB-75 CNS, -53.5% (active); in the assay with SNB-19 CNS, 24.8%; in the assay with U251 CNS, -73.7% (active); with PC-3 prostate it was 24.7%. Also, the growth with SK-MEL-5 melanoma is -97.6% (active); in the assay with UACC-62 melanoma, -52.9% (active); with LOX IMVI melanoma, -84.4% (active); in the assay on SK-MEL-28 melanoma, -64.1% (active); with SK-MEL-2 melanoma it was -60.1% (active); with EKVX NSCLC, 35.8%. For the same compound, the growth was 30.1% with SN12C renal; -86.8% (active) in the assay with UO-31 renal; -70.7% (active) in the assay with TK-10 renal; -25% (active) with ACHN renal; -27.7% (active) in the assay on A498 renal; -14.1% (active) in the assay with MOLT-4 leukemia.
Turning to `CCOC(=O)C1=C(C)NC(=O)NC1c1cc(=O)oc2ccc(C)cc12` (stereo not drawn), the growth with HCT-15 colon was 104%; with HT29 colon, 95.2%; in the assay on SNB-75 CNS, 97%; in the assay on SNB-19 CNS, 106%; in the assay with U251 CNS it was 102%; with PC-3 prostate it was 97.2%. Further, the growth with SK-MEL-5 melanoma was 98.2%; with UACC-62 melanoma, 99%; in the assay on LOX IMVI melanoma, 97.5%; in the assay on SK-MEL-28 melanoma, 107%; in the assay with SK-MEL-2 melanoma, 95.6%; in the assay with EKVX NSCLC it was 95.2%. Also, the growth is 101% in the assay with SN12C renal; 93.1% in the assay on UO-31 renal; 97.1% in the assay on TK-10 renal; 114% in the assay with ACHN renal; 104% in the assay with A498 renal; 101% with CCRF-CEM leukemia. In addition, in the assay on MOLT-4 leukemia, the growth was 99.1%.
Regarding `CC(C)C1CCC(C)C(C2(C#N)C(N)=NC(N)=C2C#N)C1=O` (stereo not drawn), the growth in the assay on HCT-15 colon was 101%; in the assay on HT29 colon, 96.2%; with SNB-75 CNS, 84%; with SNB-19 CNS it was 101%; with U251 CNS it was 99.7%; with PC-3 prostate it was 86%. The growth is 101% with SK-MEL-5 melanoma; 102% in the assay on UACC-62 melanoma; 92.5% with LOX IMVI melanoma; 107% in the assay on SK-MEL-28 melanoma; 109% with SK-MEL-2 melanoma; 94.4% in the assay with EKVX NSCLC. Moreover, the growth is 100% with SN12C renal; 80.2% with UO-31 renal; 115% in the assay on TK-10 renal; 107% in the assay with ACHN renal; 105% with A498 renal; 96.1% in the assay on MOLT-4 leukemia.
